# From PubChem
# BRCA1 expr act: qHTS Assay to Identify Small Molecule Activators of BRCA1 Expression | Potency, µM (doses to about 46.1 µM), for inactives: at the top dose activation, actives largely listed as activators | AID 624202, 2012 | 1.1% of 380,000 active | MCF7-BRCA1-FFLuc reporter, luminescence, 48 h; response scale: scaled: vehicle 0%, 10 µM genistein 100%; note: potency is the fitted concentration of half-maximal effect; nearly all actives have a fitted effect of over 80% in size
#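 MCF7-BRCA1-FFLuc cells, 2000/well in phenol-red-free MEM, attached 2 h then treated 48 h at 37 C. Luciferase luminescence read 15 min after reagent; normalized to genistein maximum activation (10microM) and DMSO, concentration-response fitted.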
# IL2 activator: qHTS of IL-2 Activators | 0.065% of 360,000 active | IL-2 activation reporter assay, cell-based qHTS; stimulated with anti-CD3/CD4/CD28 beads; in transgenic mouse T cells | activation, % (series mostly up to about 46 µM); in the data active = activation above about 50%; inconclusive = mostly about 30% to 49%; note: 0% is about no effect
#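 Readout: EGFP and DsRed signals by fluorescent plate cytometry. Unstimulated transgenic mouse T cells received compound 60 min before antibody-bead stimulation, then incubated 18 h at 37 degrees C.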
# p53 reactivation: qHTS assay for re-activators of p53 using a Luc reporter. Potency, µM (top dose mostly 92.2 µM), for the others: top-dose activity change, positive = activation, usual class: activators. AID 504706, 2011. 0.063% of 320,000 active. H1299 p53-A138V BP100-luciferase reporter, luminescence, 24 h; note: potency is the fitted concentration of half-maximal effect; % of control where 0% means no effect; nearly all actives have a fitted effect of over 45% in size
#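 p53-null H1299 cells stably carrying temperature-sensitive p53-A138V and a BP100-luciferase reporter were pinned with compounds (4-point, 1:5 series) and held 24 hrs at 37 deg C. Luminescence was read 10 min after detection reagent.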
# uPA surface inh: qHTS for Inhibitors of Cell Surface uPA Generation; cell surface uPA generation assay, qHTS; AID 540303, 2011; Potency, µM (series often up to 38.3 µM), inactives show top-dose activity change, negative = inhibition, most hits filed as inhibitors; 0.31% of 330,000 active; active = well fitted inhibition curve with a large enough effect; inconclusive = small, poorly fitted or top-dose-only effect; inactive = no such curve, though single readings can be large or run the other way; tested in mouse RAW 264.7 cells; note: potency is the fitted concentration of half-maximal effect; % is set by controls: 0 for no effect and ±100 for the full control effect; nearly all actives have a fitted effect of over 55% in size
# TCR act: Activators of T cell receptors: qHTS campaign. 330,000 tested, under 10 active. primary human leukocytes, anti-CD3, IL-2 HTRF, 48 h. Potency, µM (highest dose often 9.22 µM), inactives show at the top dose activation of IL-2 secretion, usual class: activators; note: % of control where 0% means no effect
#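 Readout: HTRF IL-2, Eu-cryptate/d2 antibody pair, 320nm excitation, 665nm emission. Stimulus: a-CD3 beads, no co-stimulation. Cells: primary human leukocytes. Exposure: 48 hr with compound.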
# * = called active by the depositor; ? = inconclusive; nt = not tested or not shown; [ ] = another dose, or the depositor's remark. Shown are actives, neighbours in structure and some others; about 1.4% of the full set was active somewhere. Unless noted, calls come from the whole dose curve; as a rule, active = well fitted curve in the direction sought with a large enough effect; inconclusive = small, poorly fitted or top-dose-only effect, or another doubt; inactive = no such curve, though single readings can be large; an effect the other way counts as inactive or inconclusive.
SMILES,BRCA1 expr act,IL2 activator,p53 reactivation,uPA surface inh,TCR act
S=C(NCCc1ccccc1)NC1CCC(NC(=S)NCCc2ccccc2)CC1 (centres undefined),1%,1,0%,11%,-2%
COc1ccc(NCc2cc3cc4c(cc3n(CC(=O)Nc3ccc(F)cc3)c2=O)OCCO4)cc1,-14%,nt,nt,nt,nt
COc1ccc(OCCCSc2ncccn2)cc1,13µM*,0,?,7%,4%
CCC(=O)NCCc1sc2nc(-c3ccc(OC)cc3)nn2c1C,5µM*,nt,nt,nt,nt
O=C(NCCc1ccccc1)c1cccc(NC(=O)C2CCCC2)c1,10µM*,0,nt,3%,8%
CN(C)c1ccc(/C=C/c2c3ccccc3cc[n+]2[O-])cc1,12%,nt,nt,nt,nt
Cc1ccc(CNS(=O)(=O)c2ccc(-c3cnc(C4CC4)o3)cc2)cc1,-11%,1,-9%,0%,-4%
O=C(Nc1ccc([N+](=O)[O-])cc1)c1ccccc1F,4.5µM*,-2,27%,-5%,-10%
O=C(NCCc1ccccc1)c1ccc(NC(=O)C2CC2)cc1,?,0,nt,-11%,3%
Cn1nccc1C(=O)Nc1ccc(Cl)cc1,?,-2,16%,-5%,5%
CCc1ccc(NC(=O)C(=O)NCCc2sc(-c3ccc(OC)c(OC)c3)nc2C)cc1,2%,nt,nt,nt,nt
C=CCn1c(=O)/c(=C/c2ccsc2)s/c1=C(\C#N)C(=O)NCCN1CCOCC1,-5%,60*,nt,-9%,-7%
Clc1ccc(-n2nnc(-c3cccnc3Cl)n2)cn1,85%,-3,9%,?,2%
CCCCn1c(O)c(N=Nc2ccccc2O)c2ccccc21,-29%,0,40µM*,1%,1%
CCCCOc1ccc(/C(N)=N/O)cc1,11µM*,-1,?,?,2%
Cc1cc(Sc2nnc(/N=C/N(C)C)s2)c2ccccc2n1,-88%,-1,-12%,?,-17%
N#C/C(=C\C=C\c1ccccc1)c1nc(-c2ccc3c(c2)OCO3)cs1,-25%,95*,1%,-1%,2%[46.1 µM]
O/N=C/c1ccc(OCc2ccccc2)c(Cl)c1,10µM*,-3,?,-3%,3%[46.1 µM]
Cc1ccc(C(=O)NCCc2cccs2)cc1,?,-3,-11%,5µM*,-1%
COc1cc(-c2noc(C)c2C#Cc2ccc(N)cc2)cc(OC)c1OC,-73%,-4,12%,?,9%
COc1cc(OC)c2c(c1)C(=O)OC2c1cc(OC)c(OC)cc1C (centres undefined),-1%,nt,nt,nt,nt
Cc1oc2c(c1C(=O)Nc1ccccc1Br)C1=NCCN1C=N2,-2%,nt,nt,nt,nt
CC(C)(C)c1ccc(C(=O)Nc2cccc([N+](=O)[O-])c2)cc1,-61%,-1,?,-10%,-4%
Cc1cc([N+](=O)[O-])nn1Cc1ccc(C(=O)N/N=C/c2ccc(F)cc2)cc1,-1%,-5,2%,-8%,-3%
COc1ccc(-c2nnc(SCCOc3ccccc3C)o2)cc1OC,11%,nt,nt,nt,nt
SMILES,BRCA1 expr act,IL2 activator,p53 reactivation,uPA surface inh,TCR act
COc1ccc(NC(=S)Nc2ccccn2)c(OC)c1,5.6µM*,-2,?,-10%,4%
O=C(Cc1ccc(OCCC2CCCCC2)cc1)NO,3%,nt,nt,nt,nt
CC(C)(C)c1ccc(C(=O)NC(=S)N2CCOCC2)cc1,10µM*,-1,25%,-24%,-1%
COc1cccc(CNC(=O)CCc2c(C)nn(-c3ccc(N4CCOCC4)nn3)c2C)c1,7%,nt,nt,nt,nt
CC1CCCN(c2ccc(C(=O)NCc3ccccc3)cn2)C1 (centres undefined),6.3µM*,1,15%,-6%,4%
O=C(COC(=O)C1CC1)Nc1ccc(OC(F)F)cc1,4%,-1,7%,3%,-1%
Cc1ccc(C)c(OCc2cc(C(=O)N3CCN(C(=O)c4ccco4)CC3)no2)c1,?,1,27%,1%,0%
O=c1c(NCCc2ccc(Cl)cc2)nccn1-c1ccccc1,0%,nt,nt,nt,nt
CCc1nnc(NC(=O)Nc2ccccc2OC)s1,6.3µM*,-3,15%,0%,4%
Cn1c(SCc2ccccc2F)nnc1-c1cnccn1,?,0,?,nt,-14%
Cc1ccn2c(NC(=O)c3cccc(Cl)c3)c(-c3ccccc3)nc2c1,5%,nt,nt,nt,nt
Cc1ccc(NC(=O)c2ccc(OC(=O)COc3cccc(Cl)c3)cc2)cc1,3.5µM*,0,?,-2%,-1%[46.1 µM]
CCSc1nnc(Nc2ccc(C)cc2)s1,10µM*,-1,4%,nt,-5%
COc1c(CC=C(C)C)cc(C2CC(=O)c3c(O)cc(O)cc3O2)cc1CC=C(C)C (centres undefined),-11%,-1,-9%,7.9µM*,0%
O=C(NCCc1ccccc1F)c1cccc2cccnc12,2µM*,0,21%,-3%,2%
S=C(NCCN1CCOCC1)Nc1ccc(-c2nc3ccccc3[nH]2)cc1,33%,1,2%,10µM*,2%
C/C(=N\Nc1ccccn1)c1ccc(N2CCOCC2)cc1,4.5µM*,-3,2%,-2%,-1%
CC1CCC(NC(=O)C2COc3ccccc3O2)CC1 (centres undefined),10µM*,-1,9%,3%,2%
O=C(c1ccc2c(c1)N(Cc1ccccc1F)C(=O)c1ccccc1S2(=O)=O)N1CCN(c2ccccn2)CC1,0%,nt,nt,nt,nt
Cc1cc(SCC(=O)Nc2ccc(C(F)(F)F)cc2)nc(=O)[nH]1,-3%,nt,nt,nt,nt
CCN(CC)C(=O)c1cc(-c2ccc(Br)cc2)on1,7.9µM*,1,?,nt,0%
COc1ccc(-c2nn3c(-c4cc(-c5ccccc5)n[nH]4)nnc3s2)cc1OC,6%,nt,nt,nt,nt
CCCCOC(=O)Nc1ccc(N2CCOCC2)cc1,4.5µM*,2,?,1%,1%[46.1 µM]
COc1cc(C(=O)NCCOc2cc(C)cc(C)c2)cc(OC)c1OC,-36%,-2,-2%,2.5µM*,1%
Cc1cccc(N2C(=O)CSC23C(=O)N(C)c2ccccc23)c1 (centres undefined),1%,nt,nt,nt,nt
SMILES,BRCA1 expr act,IL2 activator,p53 reactivation,uPA surface inh,TCR act
O=C(N/N=C1\CCc2ccccc21)c1ccc(O)cc1,2µM*,0,-1%,-4%,nt
COc1ccccc1N1C(=O)S/C(=C\c2cc(C)n(C)c2C)C1=O,5.6µM*,0,19%,-7%,-19%
O/N=C/c1ccc(OCc2ccccc2F)c(Cl)c1,2.8µM*,-1,?,-3%,-1%[46.1 µM]
COc1ccc(C(=O)Nc2ccc3nc(SCC(=O)N(C)c4ccccc4)sc3c2)cc1,-34%,nt,nt,nt,nt
COc1cc(OC)cc(C(=O)Nc2ccc([N+](=O)[O-])cn2)c1,40%,-1,28%,1%,6%[46.1 µM]
COc1cccc(-c2ccnc3c(-c4ccccc4)c(C)nn23)c1,11µM*,nt,nt,nt,nt
NC(=O)C1CCN(c2nc(-c3cccc(Cl)c3)cs2)CC1,4µM*,-1,4%,-6%,-3%
